Results on 93 molecules are retold here after paper PMC4336329 (PLoS ONE, 2015).

Molecules are shown by their SMILES. In all, about 310,000 compounds went through this assay and about 14,000 (4.5%) showed an effect of 50% or more. The effect is printed as a negative number. The sample holds strong results, similar compounds and a random draw of the others, so the mix is not that of the screen.
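Also: peak tail current of the secondary pulse compared with the same well before compound.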

In this experiment the target is human ether-à-go-go-related gene (hERG) potassium channel (human, UniProt Q12809). As to the kind of experiment: primary screen, population patch clamp on CHO cells stably expressing hERG; higher = less effect of the substance.
human ether-à-go-go-related gene (hERG) potassium channel, sequence (Q12809 whole entry, looked up): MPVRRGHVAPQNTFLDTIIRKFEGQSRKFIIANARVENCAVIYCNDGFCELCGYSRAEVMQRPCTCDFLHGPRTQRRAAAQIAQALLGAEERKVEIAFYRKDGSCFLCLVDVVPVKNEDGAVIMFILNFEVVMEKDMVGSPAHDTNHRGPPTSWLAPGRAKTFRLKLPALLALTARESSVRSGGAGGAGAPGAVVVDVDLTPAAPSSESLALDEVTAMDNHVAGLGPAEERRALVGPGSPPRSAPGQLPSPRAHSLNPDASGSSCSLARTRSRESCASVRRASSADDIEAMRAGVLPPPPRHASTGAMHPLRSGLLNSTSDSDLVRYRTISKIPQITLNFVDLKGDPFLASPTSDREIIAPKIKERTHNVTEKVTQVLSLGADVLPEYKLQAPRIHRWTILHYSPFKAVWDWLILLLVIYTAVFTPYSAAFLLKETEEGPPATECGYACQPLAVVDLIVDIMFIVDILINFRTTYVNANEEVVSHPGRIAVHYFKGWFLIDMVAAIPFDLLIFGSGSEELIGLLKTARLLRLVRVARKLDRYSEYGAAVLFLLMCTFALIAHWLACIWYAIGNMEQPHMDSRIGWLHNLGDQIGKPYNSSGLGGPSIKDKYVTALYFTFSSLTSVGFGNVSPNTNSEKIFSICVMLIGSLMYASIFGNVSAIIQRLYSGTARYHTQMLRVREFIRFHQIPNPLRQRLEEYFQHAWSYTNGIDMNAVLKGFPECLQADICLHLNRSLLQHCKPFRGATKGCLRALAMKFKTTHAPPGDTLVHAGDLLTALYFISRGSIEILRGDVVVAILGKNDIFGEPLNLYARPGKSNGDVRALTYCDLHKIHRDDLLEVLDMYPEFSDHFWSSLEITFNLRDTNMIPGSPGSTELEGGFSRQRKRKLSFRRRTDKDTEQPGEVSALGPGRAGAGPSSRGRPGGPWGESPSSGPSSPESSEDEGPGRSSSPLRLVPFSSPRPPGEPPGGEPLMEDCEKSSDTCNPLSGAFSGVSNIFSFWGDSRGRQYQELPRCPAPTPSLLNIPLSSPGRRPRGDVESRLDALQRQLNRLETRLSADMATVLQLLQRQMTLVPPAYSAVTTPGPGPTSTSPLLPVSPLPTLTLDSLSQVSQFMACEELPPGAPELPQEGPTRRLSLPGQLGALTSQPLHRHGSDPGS
Regarding `Cc1ccc(S(=O)(=O)Nc2cccc(C(=O)NCCCN3CCOCC3)c2)cc1F`, the “hERG current change (%, negative = inhibition) at 10uM” value is -10.2%.

For `O=C(C1CCN(S(=O)(=O)c2cccc3cccnc23)CC1)N1CCN(C2CCCCC2)CC1`, the “hERG current change (%, negative = inhibition) at 10uM” value is -0.647%. Under `CN1CCN(c2ccc([N+](=O)[O-])cc2/C=N/NC(=O)c2cccc([N+](=O)[O-])c2)CC1` stands -54%.

As for `CCOc1ccc(NC(=O)CN(C)C(=O)c2cc([N+](=O)[O-])ccc2N2CCOCC2)cc1OCC`, the “hERG current change (%, negative = inhibition) at 10uM” value was -52.5%.

With `Nc1c(C(=O)NCc2ccco2)nnn1-c1ccccc1`, the “hERG current change (%, negative = inhibition) at 10uM” value is reported as 2.52%. The figure for `Cc1ccc(-n2nc(C(=O)O)cc2-c2ccccc2)cc1` is 14.5%; for `Cc1cccc(NC(=S)N/N=C2\CC(C)(C)Oc3ccc(O)cc32)c1` it is 8.34%. The figure for `Cn1c(O)c(C=Nc2ccccc2-c2ccccc2)c(=O)n(C)c1=O` is 4.4%; for `Br.CCN(CC)CCn1c(=N)n(CC(=O)c2ccc(C)cc2)c2ccccc21` it is -40.8%; for `COc1ccc(CC(C#N)(CO)c2nc3ccccc3[nH]2)cc1` (stereo not drawn) it is -7.12%. Take `Cc1ccc(CNC(=O)CN(c2cccc([N+](=O)[O-])c2)S(C)(=O)=O)cc1`: the “hERG current change (%, negative = inhibition) at 10uM” value is 0.796%. The figure for `CCOC(=O)C(C)Sc1nc2c(c(=O)[nH]c(=O)n2C)n1CCc1ccccc1` (stereo not drawn) is -49.8%; for `COc1ccc(N2CCN(C(=O)c3cccc(Cn4cc(Cl)cn4)c3)CC2)cc1` it is -48%; for `CC1Cc2ccccc2N1C(=O)c1cc2sccc2n1Cc1ccccc1` (stereo not drawn) it is 7.64%. Under `COc1ccc(-c2cc(C(=O)Nc3ccccc3F)on2)cc1` stands 23.3%; under `CCCC(=O)Nc1nnc(SCC(=O)N2C(C)CCCC2C)s1` (stereo not drawn), -50.1%. Consider `CC[n+]1c(S(=O)(=O)[O-])ccc2ccc(C)cc21`, for which the “hERG current change (%, negative = inhibition) at 10uM” value stood at 6.26%. Under `CN(c1ccc(OCC(=O)OCC(=O)Nc2ccc(Br)cc2)cc1)S(=O)(=O)c1cccs1` stands -0.388%.

As to `CC(C)c1csc(CN2CCN(CCc3ccccc3)C(CCO)C2)n1` (stereo not drawn), the “hERG current change (%, negative = inhibition) at 10uM” value is on record as -76%. On to `COc1ccc2c(c1OC)CN(C)CCc1cc3c(cc1C(=O)C2)OCO3`, for which the “hERG current change (%, negative = inhibition) at 10uM” value is given as -81%. Under `Cc1cc(Cl)ccc1OCCCC(=O)NCCCn1ccnc1` stands -68.1%. Under `CCOC(=O)N1CCN(C(=O)C2CCN(Cc3nc(-c4ccccc4C)oc3C)CC2)CC1` stands -58.3%. Under `O=C(/C=C/c1ccc(F)cc1)N1CCCc2ccccc21` stands -62.7%; under `CCOC(=O)CN1C(=N)N(c2nc(NC(C)C)nc(OC)n2)CC1=O`, -13.1%; under `CC(C)(C)c1ccc(-n2nc(C(N)=O)c(O)cc2=O)cc1`, 12.9%. With `CCOC(=O)C1(Cc2cccc(F)c2)CCN(Cc2cnc(C)s2)CC1`, the “hERG current change (%, negative = inhibition) at 10uM” value amounted to -2.73%. The figure for `Fc1cccc(NCCc2c[nH]c3ccccc23)n1` is 11.3%; for `CSc1ncc(CN2CCCC(C(=O)Nc3ccc(-c4ccco4)cc3)C2)cn1` (stereo not drawn) it is 11.1%; for `COc1ccc(Nc2cc(C)nc3ncnn23)cc1Cl` it is -39.5%. The figure for `CCn1c(-c2cc(-c3ccc(OC(C)C)cc3)nc3ccccc23)n[nH]c1=S` is 2.71%; for `Cc1cccc(C(C(=O)NC2CCCCC2)N(C(=O)c2csnn2)C2CC2)c1` (stereo not drawn) it is 7.99%; for `Cc1ccc(-c2cc(C(=O)NCCCn3ccnc3)no2)cc1` it is -42.9%. Under `O=S(N1CCc2ccccc21)C12CC3CC(CC(C3)C1)C2` (stereo not drawn) stands -6.09%; under `CCCN1CCC(=O)N(CCSc2ccccc2)CC1`, -15.1%; under `CCCC[C@@H]1C[C@H]1[C@@H](NC(=O)c1ccco1)c1ccc(C(=O)OC)cc1`, -34%.

For `CC(=O)Nc1ccc(S(=O)(=O)NCc2ccccn2)cc1`, the “hERG current change (%, negative = inhibition) at 10uM” value was determined as 9.6%. For the molecule `CC(=O)c1ccc(/C=C/c2nc3ccccc3n2C)o1`, the “hERG current change (%, negative = inhibition) at 10uM” value worked out at -5.96%. Under `CC1(C)CCCC2=C1CC1C(=O)N(Cc3cccnc3)C(=O)C1C2` (stereo not drawn) stands -5.71%. Under `CCOC(=O)c1c(C)nsc1NC(=O)C1CCCCC1` stands 17.3%. The figure for `Cc1ccc2c(c1)COc1c3ccc(C(=O)NCC4CC4)cc3nn1-2` is -6.56%. As to `C/C(=N/NC(=O)CN1CCN(Cc2ccccc2Cl)CC1)c1cccnc1`, the “hERG current change (%, negative = inhibition) at 10uM” value is -10.4%. Under `CCOc1ccc(NC(=O)C(CC(=O)O)Cc2ccc(Br)cc2)cc1` (stereo not drawn) stands 11.1%. Under `CC(C)C(=O)NCCc1nc(-c2ccccc2Cl)no1` stands 16.1%; under `COc1ccc(OC)c(/C=N/NC(=O)Cc2nc3ccccc3[nH]2)c1`, 5.63%.

Regarding `CC(C)=CCOc1ccc2ccc(=O)oc2c1`, the “hERG current change (%, negative = inhibition) at 10uM” value is -12.9%.

Regarding `CCc1ccccc1NC(=O)CN1CCN(C(=O)CNC(=O)c2ccc(-c3ccccc3)cc2)CC1`, the “hERG current change (%, negative = inhibition) at 10uM” value is reported as -57%. Under `CC1(C)CC(N2CCCC2)=CC(=[N+]2CCCC2)C1.[I-]` stands -12.1%; under `CC1CN(c2oc(COc3ccc(Cl)cc3Cl)nc2C#N)CC(C)O1` (stereo not drawn), -13.6%. Take `Fc1ccccc1NC(=S)N(CCN1CCCCCC1)Cc1cccs1`: the “hERG current change (%, negative = inhibition) at 10uM” value was -53%.

As to `Fc1cccc(Cl)c1Cn1nnc(-c2ccc3c(c2)OCO3)n1`, the “hERG current change (%, negative = inhibition) at 10uM” value was -1.37%. Under `O=C(NCCN1CCOCC1)c1ccc(CSCc2cccc(Cl)c2)o1` stands -43.7%; under `CN(CC(=O)Nc1ccc(Cl)c(C(F)(F)F)c1)Cc1cc(=O)n2ccsc2n1`, -82.8%; under `COC(=O)c1sccc1-n1cc(C#N)c(=O)n(C)c1=O`, 17.9%. In the case of `COc1ccc(NC(=S)N(CCCN2CCOCC2)Cc2ccccn2)cc1`, the “hERG current change (%, negative = inhibition) at 10uM” value is listed as -14.4%. In the case of `Cc1ccc(C)c(-n2cc(CN3CCN(C(=O)c4ncn[nH]4)CC3)c(-c3ccccc3)n2)c1`, the “hERG current change (%, negative = inhibition) at 10uM” value is -30.7%. Take `CCN1CCN(CC(O)COc2ccc(Cl)cc2)CC1.Cl` (stereo not drawn): the “hERG current change (%, negative = inhibition) at 10uM” value is -36.2%. `CC(CN1C(C)CCCC1C)OC(=O)c1ccc(Cl)cc1` (stereo not drawn): the “hERG current change (%, negative = inhibition) at 10uM” value is on record as -44.8%. As to `O=C(NCC(=O)N1CCN(C(c2ccccc2)c2ccccc2)CC1)c1ccc(Br)o1`, the “hERG current change (%, negative = inhibition) at 10uM” value stood at 8.38%. Under `COc1ccc(C(CCNCc2ccc(F)cc2)c2ccc(F)cc2)cc1` (stereo not drawn) stands -64.6%; under `COc1cccc(/C=C2\SC(=N)N(c3ccc(F)cc3)C2=O)c1`, 9.22%; under `CCN(CC)CCNC(=O)c1cc(Sc2nnc(C)s2)nc2ccccc12`, -45.3%.

For the molecule `CCOC(=O)N1CCN(S(=O)(=O)c2ccc3c4c(cccc24)C(=O)N3)CC1`, the “hERG current change (%, negative = inhibition) at 10uM” value was found to be -14.5%. The figure for `O=C(NCCCN1CCCC1=O)c1ccc(OC(F)(F)F)cc1` is -0.372%.

With `CCn1c(CCNC(=O)c2cccs2)nnc1SCC(=O)Nc1cccc(Cl)c1`, the “hERG current change (%, negative = inhibition) at 10uM” value was -64.5%. Under `Br.C=CCN1CCc2c(cc(O)c(O)c2Cl)C(c2ccccc2)C1` (stereo not drawn) stands -41%; under `NC1=NC(=O)/C(=C/c2ccccc2OS(=O)(=O)c2ccccc2)S1`, 5.2%; under `Cc1ccc(NC(=S)N(C)N)cc1Cl`, 16.8%.

On to `CN(CC(=O)Nc1ccc(Cl)c(C(F)(F)F)c1)C(=O)CCN1C(=O)C2CC=CCC2C1=O` (stereo not drawn), for which the “hERG current change (%, negative = inhibition) at 10uM” value is -37.2%.

Regarding `FC(F)(F)c1ccccc1CNCc1ccc2c(c1)OCO2`, the “hERG current change (%, negative = inhibition) at 10uM” value is listed as 0.962%. The figure for `CC(NC(=O)C(=O)NCCN1CCN(C(=O)c2ccc([N+](=O)[O-])cc2)CC1)c1ccccc1` (stereo not drawn) is -75.1%. Consider `O=S(=O)(c1ccccc1)N1CCC(n2nnc3cc(F)ccc32)CC1`, for which the “hERG current change (%, negative = inhibition) at 10uM” value came to -27.7%. Under `CC1(C)CC(=O)C=C(NC2=CC3OC(c4ccccc4)OCC3OC2=O)C1` (stereo not drawn) stands -0.196%; under `N=c1c2c3c(sc2ncn1Cc1ccco1)CCCCC3`, -62%. Turning to `CC(C)(C)NCC(O)COc1ccccc1C(=O)CCc1ccccc1.Cl` (stereo not drawn), the “hERG current change (%, negative = inhibition) at 10uM” value is given as -69.9%.

For `Br.C=CCn1c(=N)n(CC(=O)c2ccc(Cl)cc2)c2ccccc21`, the “hERG current change (%, negative = inhibition) at 10uM” value is on record as -36.1%. Under `CC(C)(C)n1nnnc1C(c1cccs1)N(Cc1cccnc1)Cc1ccccc1Cl` (stereo not drawn) stands -11.4%; under `O=C(/C=C/c1ccccc1)Nc1sc2c(c1C(=O)O)CCC2`, 5.92%. For the molecule `COc1ccc(CNC(=O)C2(CC3CC(c4ccccc4)=NO3)CCN(C(=O)C3(C)CC3)CC2)cc1` (stereo not drawn), the “hERG current change (%, negative = inhibition) at 10uM” value is listed as -67%.

Turning to `O=C(NCC1CCCO1)c1ccc2ccccc2n1` (stereo not drawn), the “hERG current change (%, negative = inhibition) at 10uM” value is -3.04%. The figure for `CCCn1c(C(O)c2ccc(C)cc2)nc2ccccc21` (stereo not drawn) is 15.8%; for `COCCCn1c(C(=O)N2CCOCC2)cc2c(=O)n3cccc(C)c3nc21` it is -11.4%; for `O=C(COC(=O)c1cc([N+](=O)[O-])ccc1N1CCOCC1)Nc1cccc(F)c1` it is -28.5%. The figure for `c1ccc(Cn2c(-c3ccco3)nc3nc4ccccc4nc32)cc1` is 6.13%; for `C/C(=C\c1ccccc1)CN1CCN(Cc2ccc(C)o2)C(CCO)C1` (stereo not drawn) it is -13.4%; for `Cc1ccc(N(Cc2ccccc2)C(=O)c2ccc(F)c(S(=O)(=O)N3CCOCC3)c2)cc1` it is -82.7%. The figure for `CCN(CC)CCN(C(=O)c1ccc2c(c1)OCCO2)c1nc2ccc(C)cc2s1.Cl` is -71.2%.

On to `Cc1cccc[n+]1CC(=O)c1ccc(NC(=O)c2ccccc2)cc1.[Br-]`, for which the “hERG current change (%, negative = inhibition) at 10uM” value was 28.6%. The figure for `O=C(c1cccc(S(=O)(=O)N2CCN(c3ccc(F)cc3)CC2)c1)N1CCCCCCC1` is -45.2%. The figure for `Cc1cccn2c(=O)c(C=O)c(N3CCN(c4ccccc4)CC3)nc12` is -55.4%. As to `O=C(CCC(=O)OCC(=O)c1ccc([N+](=O)[O-])cc1)NC1CCCCC1`, the “hERG current change (%, negative = inhibition) at 10uM” value is listed as -0.724%. Under `O=CNc1ccc(OP(=O)(Oc2ccccc2)Oc2ccccc2)cc1` stands -61.7%. Consider `C=CCN(C(=O)CSc1nc2ccsc2c(=O)n1Cc1ccccn1)c1ccccc1`, for which the “hERG current change (%, negative = inhibition) at 10uM” value is -19.4%. The figure for `CCC(=O)Nc1cccc(C(=O)/C=C/c2cccs2)c1` is -3.34%.
